# Measurements reported in PubChem BioAssay (Tox21).
# Inconclusive results are not listed. Entries that show only a call come without a potency. A number with no mark means an inactive call. The source made the active and inactive calls. Unless noted, calls follow the shape of the dose curve; as a rule, active = well fitted curve in the direction sought with a large enough effect in the repeat runs; inconclusive = weak or mixed curves; inactive = no such curve, though single readings can be large; an effect the other way counts as inactive or inconclusive.
# Assays:
# [1] = qHTS assay to identify small molecule agonists of the RXR signaling pathway - cell viability counter screen (AID 1159529); also: nearly all actives have a fitted effect of over 50% in size; also: potency is read from the fitted curve at half-maximal effect
# Procedure, shortened: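 Steps: seed RXR-alpha-UAS-bla HEK 293T cells in assay medium containing 2% charcoal-stripped FBS; incubate 5 hr; add compounds in DMSO; incubate 16 hr at 37 C; after the bla read, add CellTiter-Glo and read luminescence at 30 min.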
# [2] = qHTS assay to identify small molecule antagonists of the retinoid acid receptor (RAR) signaling pathway - cell viability counter screen (AID 1159551); also: nearly all actives have a fitted effect of over 35% in size
# Procedure, shortened: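 Viability of C3RL4 cells is quantified from ATP by luminescence after 6 h treatment at 37 C with compounds and 1 uM retinol.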
# [3] = qHTS assay to identify small molecule antagonists of the retinoic acid receptor (RAR) signaling pathway (AID 1159552; also: nearly all actives have a fitted effect of over 50% in size)
# Procedure, shortened: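 Retinol at 1 uM final stimulated RARE-luciferase expression in C3RL4 cells exposed to test compounds for 6 hr at 37 C. Reduced luminescence, read 30 min after detection reagent, indicated pathway antagonism.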
# [4] = qHTS assay to identify small molecule agonists of the retinoic acid receptor (RAR) signaling pathway (AID 1159553); also: potency is read from the fitted curve at half-maximal effect
# Procedure, shortened: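 Compounds dissolved in DMSO were pinned onto C3RL4 cells seeded the previous day, and plates were held 6 hr at 37 C. RARE-driven luciferase output was then read by luminescence.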
# [5] = qHTS assay to identify small molecule antagonists of the estrogen related receptor (ERR) signaling pathway from Tox21 library - cell viability counter screen (AID 1224834); also: nearly all actives have a fitted effect of over 30% in size
# Procedure, shortened: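 In this quantitative HTS format, ERR cells receive compounds in DMSO and are incubated for 17.5 h at 37 C. Live-cell protease activity is then detected with CellTiter-Fluor.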
# [6] = target: Luciferin 4-monooxygenase (Photinus pyralis) (UniProt P08659); experiment: qHTS assay to identify small molecule inhibitors of firefly luciferase (AID 1224835); also: nearly all actives have a fitted effect of over 25% in size; also: potency is read from the fitted curve at half-maximal effect
# Procedure, shortened: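 Quantitative HTS format; KM concentrations of both substrates. Purified P. pyralis FLuc activity quantified from luminescence images.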
# [7] = qHTS assay to identify small molecule agonists of the constitutive androstane receptor (CAR) signaling pathway - cell viability counter screen (AID 1224836); also: series mostly up to about 92 µM; nearly all actives have a fitted effect of over 45% in size
# Procedure, shortened: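 Cells were seeded and incubated 4 hrs. Compounds were added across 15 concentrations together with PK11195 at 0.75 uM final. Plates were incubated 23 hrs at 37 C. CellTiter-Fluor was added and fluorescence measured.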
# [8] = qHTS assay to identify small molecule antagonists of the constitutive androstane receptor (CAR) signaling pathway - cell viability counter screen (AID 1224837); also: series mostly up to about 92 µM; nearly all actives have a fitted effect of over 45% in size
# Procedure, shortened: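 In quantitative HTS format, compounds at 15 concentrations were applied to HepG2 cells double-transfected with hCAR and CYP2B6-2.2kb under 50 nM CITCO stimulation; live-cell protease activity was read after 23 hr via CellTiter-Fluor.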
# [9] = target: Nuclear receptor subfamily 1 group I member 3 (Homo sapiens) (UniProt Q14994); experiment: qHTS assay to identify small molecule antagonists of the constitutive androstane receptor (CAR) signaling pathway (AID 1224838); also: nearly all actives have a fitted effect of over 40% in size
# Procedure, shortened: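 CITCO-stimulated (50 nM final) HepG2 cells stably transfected with hCAR and CYP2B6-2.2kb luciferase were exposed to compounds at 15 concentrations for 24 h at 37 C/5% CO2. A luciferase reagent was added and luminescence recorded after 30 min.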
# [10] = target: Nuclear receptor subfamily 1 group I member 3 (Homo sapiens) (UniProt Q14994); experiment: qHTS assay to identify small molecule agonists of the constitutive androstane receptor (CAR) signaling pathway (AID 1224839); also: nearly all actives have a fitted effect of over 15% in size; also: potency is read from the fitted curve at half-maximal effect
# Procedure, shortened: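 Cells were plated and incubated 4 hrs, then dosed with compounds at 15 concentrations. PK11195 was added to 0.75 uM final. After 24 hrs at 37 C, luciferase luminescence was measured.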
# [11] = qHTS assay to identify small molecule antagonists of the estrogen related receptor signaling pathway with the pleiotropic PPARgamma coactivator (PGC) from Tox21 10K library - cell viability counter screen (AID 1224840; active = well fitted cell-killing curve with a large enough effect in the repeat runs, not every such curve was filed as active; also: nearly all actives have a fitted effect of over 40% in size)
# Procedure, shortened: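 Viability counter screen, PGC/ERR cells: 17.5 h compound exposure at 37 C, CellTiter-Fluor fluorescence endpoint.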
# [12] = qHTS assay to identify small molecule antagonists of the estrogen related receptor signaling pathway with the pleiotropic PPARgamma coactivator (PGC) from Tox21 10K library (AID 1224841; call rule not given here; also: actives are mostly falling curves and most rising ones were filed inactive; nearly all actives have a fitted effect of over 50% in size; also: potency is read from the fitted curve at half-maximal effect)
# Procedure, shortened: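 In the PGC/ERR line, DMSO solutions of test chemicals are pin-delivered to 2,000 cells/well six hours after dispensing. Following eighteen hours' incubation, One-Glo reagent is added and luminescence recorded.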
# [13] = qHTS assay to identify small molecule agonists of the estrogen related receptor signaling pathway with the pleiotropic PPARgamma coactivator (PGC) from Tox21 10K library (AID 1224842); also: nearly all actives have a fitted effect of over 15% in size; also: potency is read from the fitted curve at half-maximal effect
# Procedure, shortened: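 PGC/ERR reporter cells (NTP line) were seeded 2,000 per well, rested 6 h at 37 C/5% CO2, then pin-dosed with compounds in DMSO for 18 h at 37 C; luciferase read by One-Glo luminescence after 30 min at room temperature.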
# Luciferin 4-monooxygenase (Photinus pyralis), sequence (P08659 whole entry, looked up): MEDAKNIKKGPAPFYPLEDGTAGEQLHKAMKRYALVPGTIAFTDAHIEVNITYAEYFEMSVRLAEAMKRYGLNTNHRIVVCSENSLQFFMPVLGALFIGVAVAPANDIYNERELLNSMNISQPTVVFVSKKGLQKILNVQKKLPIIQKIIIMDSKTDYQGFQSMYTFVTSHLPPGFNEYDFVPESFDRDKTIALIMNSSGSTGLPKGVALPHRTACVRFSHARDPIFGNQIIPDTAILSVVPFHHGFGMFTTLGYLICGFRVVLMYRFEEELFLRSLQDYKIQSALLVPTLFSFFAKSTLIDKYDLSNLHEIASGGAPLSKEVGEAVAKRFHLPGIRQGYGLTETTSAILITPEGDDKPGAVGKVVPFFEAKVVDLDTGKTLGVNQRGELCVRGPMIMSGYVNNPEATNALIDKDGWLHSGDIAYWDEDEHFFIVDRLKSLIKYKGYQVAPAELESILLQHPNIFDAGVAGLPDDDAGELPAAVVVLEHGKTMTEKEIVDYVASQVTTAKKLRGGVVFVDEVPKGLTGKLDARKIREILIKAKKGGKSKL
# Nuclear receptor subfamily 1 group I member 3 (Homo sapiens), sequence (Q14994 whole entry, looked up): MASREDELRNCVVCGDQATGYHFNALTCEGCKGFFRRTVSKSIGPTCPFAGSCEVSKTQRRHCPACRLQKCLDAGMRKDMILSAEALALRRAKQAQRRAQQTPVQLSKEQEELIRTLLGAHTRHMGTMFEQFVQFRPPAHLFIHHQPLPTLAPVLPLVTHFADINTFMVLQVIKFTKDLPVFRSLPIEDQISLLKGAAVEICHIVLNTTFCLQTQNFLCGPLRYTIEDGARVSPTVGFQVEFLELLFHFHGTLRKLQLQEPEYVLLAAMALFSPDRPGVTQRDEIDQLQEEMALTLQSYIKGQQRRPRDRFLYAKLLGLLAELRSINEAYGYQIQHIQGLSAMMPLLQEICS
Structure (SMILES),Potency [1],outcome [2],Potency [3],Potency [4],Potency [5],Potency [6],outcome [7],outcome [8],Potency [9],Potency [10],outcome [11],Potency [12],Potency [13]
C1=C\CC/C=C\CC/C=C\CC/1,inactive,inactive,inactive,inactive,inactive,inactive,inactive,inactive,inactive,inactive,inactive,inactive,inactive
Cc1nc(-c2ccc(OCC(C)C)c(C#N)c2)sc1C(=O)O,inactive,inactive,inactive,0.0944 µM (active),inactive,0.309 µM (active),inactive,inactive,–,0.075 µM (active),inactive,inactive,0.668 µM (active)
CCO[Si](C)(OCC)OCC,inactive,inactive,inactive,inactive,inactive,inactive,inactive,inactive,inactive,inactive,inactive,inactive,inactive
CN(C)C(=O)Nc1ccccc1,inactive,inactive,inactive,inactive,inactive,inactive,inactive,inactive,inactive,inactive,inactive,inactive,inactive
COc1ccc2cc(C=O)ccc2c1,inactive,inactive,inactive,inactive,inactive,34.7 µM (active),inactive,inactive,inactive,inactive,inactive,inactive,inactive
O=S(=O)(O)c1ccccc1O,inactive,inactive,inactive,inactive,inactive,inactive,inactive,inactive,inactive,inactive,inactive,inactive,inactive
CCCC(C)CO (configuration not stated),inactive,inactive,inactive,inactive,inactive,inactive,inactive,–,inactive,inactive,inactive,–,–
CCCCCCC(=O)OCC,inactive,inactive,inactive,inactive,inactive,inactive,inactive,–,inactive,inactive,inactive,inactive,inactive
CCCCC1CCCCC(=O)O1 (configuration not stated),inactive,inactive,inactive,inactive,inactive,inactive,inactive,inactive,–,inactive,inactive,inactive,inactive
C#CC(C)(O)CC(C)C (configuration not stated),inactive,inactive,inactive,inactive,inactive,inactive,inactive,inactive,inactive,inactive,inactive,inactive,inactive
CCC(=O)/C=C/c1ccc(OC)cc1,inactive,inactive,inactive,61.1 µM (active),inactive,35.6 µM (active),inactive,inactive,inactive,54.5 µM (active),inactive,inactive,inactive
COCCOC(=O)CC#N,inactive,inactive,inactive,inactive,inactive,inactive,inactive,inactive,–,inactive,inactive,–,–
CCOC(=O)Cn1c(=O)sc2cccc(Cl)c21,inactive,inactive,inactive,inactive,inactive,inactive,inactive,inactive,inactive,54.5 µM (active),inactive,inactive,inactive
CCC(C)OC(=O)N1CCCCC1CCO (configuration not stated),inactive,inactive,inactive,inactive,inactive,inactive,inactive,inactive,–,inactive,inactive,inactive,inactive
CO[Si](OC)(OC)OC,inactive,inactive,–,–,inactive,inactive,inactive,inactive,inactive,inactive,inactive,–,–
COc1ccc(COC=O)cc1,inactive,inactive,inactive,inactive,inactive,inactive,inactive,–,inactive,inactive,inactive,inactive,inactive
CCOC(=O)Nc1ccc2c(c1)N(C(=O)CCN1CCOCC1)c1ccccc1S2,inactive,inactive,inactive,inactive,inactive,inactive,inactive,–,–,inactive,inactive,–,–
CCC(=O)Nc1cccc(N)c1,inactive,inactive,inactive,inactive,inactive,inactive,inactive,inactive,inactive,inactive,inactive,inactive,inactive
O=C(O)C(O)[C@H](O)[C@@H](O)[C@H](O)[C@H](O)CO (some centres not stated),49.5 µM (active),inactive,inactive,inactive,inactive,inactive,inactive,–,inactive,inactive,inactive,–,inactive
CCCCCCCCCCCCCCC,inactive,inactive,inactive,inactive,inactive,inactive,inactive,inactive,–,inactive,inactive,inactive,inactive
OC[C@H]1O[C@@H]2O[C@H]3[C@H](O)[C@@H](O)[C@@H](O[C@H]4[C@H](O)[C@@H](O)[C@@H](O[C@H]5[C@H](O)[C@@H](O)[C@@H](O[C@H]6[C@H](O)[C@@H](O)[C@@H](O[C@H]7[C@H](O)[C@@H](O)[C@@H](O[C@H]8[C@H](O)[C@@H](O)[C@@H](O[C@H]9[C@H](O)[C@@H](O)[C@@H](O[C@H]1[C@H](O)[C@H]2O)O[C@@H]9CO)O[C@@H]8CO)O[C@@H]7CO)O[C@@H]6CO)O[C@@H]5CO)O[C@@H]4CO)O[C@@H]3CO,inactive,inactive,inactive,inactive,inactive,inactive,inactive,inactive,inactive,inactive,inactive,inactive,inactive
CC(C)COC(=O)C(C)C,inactive,inactive,inactive,inactive,inactive,inactive,inactive,inactive,inactive,inactive,inactive,–,inactive
C=C(C)C1CC=C(C)C(O)C1 (configuration not stated),inactive,inactive,inactive,inactive,inactive,inactive,inactive,inactive,inactive,inactive,inactive,inactive,inactive
CC(C)(O)Cc1ccccc1,inactive,inactive,inactive,inactive,inactive,inactive,inactive,inactive,inactive,inactive,inactive,inactive,inactive

Structure (SMILES),Potency [1],outcome [2],Potency [3],Potency [4],Potency [5],Potency [6],outcome [7],outcome [8],Potency [9],Potency [10],outcome [11],Potency [12],Potency [13]
O=C(O)c1cccc(C(=O)O)n1,inactive,inactive,inactive,inactive,inactive,inactive,inactive,–,–,inactive,inactive,inactive,inactive
CCCC(C)C(=O)O (configuration not stated),18.7 µM (active),inactive,inactive,inactive,inactive,inactive,inactive,inactive,inactive,inactive,inactive,52.3 µM (active),inactive
CCCCCCCCCCCCI,–,inactive,inactive,inactive,inactive,56.7 µM (active),inactive,inactive,inactive,inactive,inactive,–,–
OCC(CO)(CO)COCC(CO)(CO)CO,inactive,inactive,–,–,inactive,inactive,inactive,inactive,–,inactive,inactive,–,–
C1C2OC2C2C1C1CC2C2OC12 (configuration not stated),–,inactive,inactive,inactive,inactive,inactive,inactive,–,inactive,inactive,inactive,–,–
CCCCCCCCCCCl,inactive,inactive,–,–,inactive,inactive,inactive,–,–,–,inactive,inactive,inactive
CCC(=O)c1cccc(Cl)c1,–,inactive,inactive,inactive,inactive,inactive,inactive,inactive,–,–,inactive,–,–
Oc1cc(O)c2c(c1)O[C@H](c1ccc(O)c(O)c1)[C@H](O)C2,–,inactive,inactive,inactive,inactive,inactive,inactive,–,–,–,inactive,–,–
Nc1ccn(C2CO[C@H](CO)O2)c(=O)n1 (some centres not stated),inactive,inactive,–,–,inactive,inactive,inactive,inactive,–,–,inactive,inactive,inactive
NC(=O)c1ncn([C@@H]2O[C@H](CO)[C@@H](O)[C@H]2O)c1N,inactive,–,inactive,inactive,inactive,inactive,–,inactive,inactive,inactive,inactive,–,–
NS(=O)(=O)c1cc2c(cc1Cl)NC(CSCc1ccccc1)=NS2(=O)=O,inactive,inactive,–,–,inactive,inactive,inactive,inactive,–,inactive,inactive,–,–
C(=C(c1ccccc1)c1ccccc1)c1ccccc1,–,inactive,inactive,inactive,inactive,inactive,inactive,inactive,–,–,inactive,–,–
C#CC(O)C(CC)CCCC (configuration not stated),inactive,inactive,–,–,inactive,inactive,inactive,–,inactive,inactive,inactive,–,–
COC(=O)CCCC(=O)O,inactive,inactive,–,–,inactive,inactive,inactive,inactive,–,inactive,inactive,–,–
CSc1nc(NC2CC2)nc(NC(C)(C)C)n1,inactive,inactive,–,–,inactive,inactive,inactive,inactive,–,17.2 µM (active),–,–,–
Fc1ccccc1-c1ccccc1,inactive,inactive,–,–,inactive,inactive,inactive,inactive,inactive,inactive,inactive,–,–
C=CC(=O)OCCCCCC,–,inactive,–,–,inactive,inactive,inactive,inactive,–,–,inactive,–,–
COc1cc(C)cc(O)c1,inactive,inactive,–,–,inactive,inactive,inactive,inactive,inactive,inactive,inactive,–,–
Cc1c(F)cc2c(=O)c(C(=O)O)cn3c2c1CCC3C (configuration not stated),inactive,inactive,–,–,–,inactive,inactive,inactive,inactive,inactive,inactive,–,inactive
O=Cc1ccccc1[N+](=O)[O-],inactive,inactive,–,–,inactive,inactive,inactive,inactive,inactive,–,inactive,inactive,inactive
COC[C@H](c1ccc(C(F)(F)F)cc1)N1CCN(C2(C)CCN(C(=O)c3c(C)ncnc3C)CC2)C[C@H]1C,–,inactive,–,–,inactive,inactive,inactive,inactive,–,inactive,inactive,inactive,inactive
CC/C=C\CCCCO,inactive,inactive,–,–,inactive,inactive,inactive,inactive,–,–,inactive,–,–
Nc1ncnc2c1ncn2Cc1c(F)cccc1Cl,inactive,inactive,–,–,inactive,inactive,inactive,–,–,–,inactive,inactive,inactive
